Compound activity deposited in PubChem by National Center for Advancing Translational Sciences (NCATS).
Rows were chosen to be rich in hits. Some 18% of all compounds tested hit in one or more screens of this group.
Six1-Eya2 blk = Six1/Eya2 interaction inhibition; AlphaScreen GST-Six1/His-Eya2 binding, biochemical; active compounds read low; 360,000 tested, 0.56% active; Q15475+O00167; activity change, % (no concentration beside the values); in the data active = activity change below about -65%; inconclusive = mostly about -30% to -63%
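Homogeneous AlphaScreen proximity assay pairing GST-Six1 with His-tagged Eya2 (added as 5X mix: 250 nM and 500 nM) in 50 mM Tris pH 8.0, 300 mM NaCl, 1 mM TCEP. Glutathione donor and nickel acceptor beads; 1 h, 37 °C, dark.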
CtBP-E1A blk = blocks the CtBP interaction with E1A. activity change, % (no concentration beside the values). AlphaScreen GST-E1A/His-CtBP binding, 1536-well; active compounds read low. 340,000 tested, 0.49% active; in the data active = activity change below about -65%; inconclusive = mostly about -30% to -63%
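Steps: dispense buffer (Tris pH 8.0, NaCl 300 mM, TCEP 1 mM, BSA, Tween 20); add 5X protein mix (GST-E1A, His-CtBP, 125 nM each); pin 23 nL compound; 2 h at 37 °C, dark; add 5X beads (50 ug/mL); 1 h; read.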
DT40 TDP1 CPT = DT40-hTDP1 cell growth loss with CPT | Potency, µM (titrated, usually from 46.2 µM), for the others: top-dose activity change, negative = growth inhibition, most hits filed as inhibitors | chicken DT40 Tdp1-/-;hTDP1 cells + 20 nM CPT, ATP luminescence, 48 h | 420,000 tested, 12% active; note: potency is the fitted concentration of half-maximal effect; nearly all actives have a fitted effect of over 55% in size
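Chicken DT40 Tdp1-/- cells complemented with human TDP1, 400 cells/well, exposed to compounds plus 20 nM camptothecin for at least 48 h at 37 C; viability read as ATP content by CellTiter-Glo luminescence.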
DT40 TDP1 no CPT = qHTS for Inhibitors of human tyrosyl-DNA phosphodiesterase 1 (TDP1): qHTS in cells in absence of CPT | Potency, µM (doses to about 46.2 µM), without a hit: at the highest dose activity change, negative = growth inhibition, hits mostly inhibitors | 420,000 tested, 15% active | AID 686978, 2013 | DT40 Tdp1-/- hTDP1 cells, no CPT, ATP luminescence, 48 h; note: potency is the fitted concentration of half-maximal effect; nearly all actives have a fitted effect of over 55% in size
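Chicken DT40 Tdp1-/- cells stably complemented with human TDP1 were seeded at 400 cells/well with DMSO in place of 20 nM camptothecin. After compound pinning, cells grew at least 48 hr at 37 °C; viability read by CellTiter-Glo luminescence.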
IL1B secr inh = inflammasome signaling inhibition, IL-1 beta readout; activity change, % at 57.5 µM; THP-1 LPS/ATP IL-1B secretion, AlphaLISA, 16 h; active compounds read low; 360,000 tested, 4.7% active; in the data active = activity change below about -50%; inconclusive = mostly about -30% to -49%
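Secreted IL-1B measured by AlphaLISA bead assay after 16 h compound exposure of THP-1 cells; compounds (final up to 57.5 uM) added 1 h before LPS (250 ng/mL) and ATP (1.25 mM) stimulation; lower signal means less secretion.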
TDP1 block = blocks human tyrosyl-DNA phosphodiesterase 1; Q9NUW8; recombinant TDP1, AlphaScreen DNA substrate cleavage; Potency, µM (titrated, usually from 130 µM), for the others: top-dose activity change, negative = inhibition, hits mostly inhibitors; 350,000 tested, 0.28% active; note: potency is the fitted concentration of half-maximal effect; nearly all actives have a fitted effect of over 40% in size
Target sequence (Q9NUW8 whole entry, looked up): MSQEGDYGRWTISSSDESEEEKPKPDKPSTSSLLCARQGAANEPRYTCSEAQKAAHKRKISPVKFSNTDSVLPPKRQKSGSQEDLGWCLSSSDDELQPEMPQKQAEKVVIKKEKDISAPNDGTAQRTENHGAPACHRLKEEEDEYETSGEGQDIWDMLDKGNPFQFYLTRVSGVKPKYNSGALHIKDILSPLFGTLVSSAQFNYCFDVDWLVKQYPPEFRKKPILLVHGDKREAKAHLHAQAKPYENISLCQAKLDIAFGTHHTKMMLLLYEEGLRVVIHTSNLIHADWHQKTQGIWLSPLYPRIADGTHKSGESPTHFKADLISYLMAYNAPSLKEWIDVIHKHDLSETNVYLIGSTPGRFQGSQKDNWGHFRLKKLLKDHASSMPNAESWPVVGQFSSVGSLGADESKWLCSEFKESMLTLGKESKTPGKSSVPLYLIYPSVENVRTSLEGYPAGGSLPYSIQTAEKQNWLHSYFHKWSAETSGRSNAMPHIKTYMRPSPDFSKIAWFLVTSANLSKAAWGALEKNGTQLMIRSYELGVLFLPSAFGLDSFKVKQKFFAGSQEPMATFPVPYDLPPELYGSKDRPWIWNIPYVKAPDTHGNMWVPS
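Here, a 5' biotin and 3' phosphotyrosine-FITC DNA oligonucleotide reports Tdp1 activity: intact substrate bridges AlphaScreen beads, while cleavage leaves a 3' phosphate and drops signal. All incubations at room temperature.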
An asterisk follows results filed as active; ? = inconclusive; / = no result shown; [ ] = another dose, or the depositor's remark. Unless noted, calls come from the whole dose curve; as a rule, active = well fitted curve in the direction sought with a large enough effect; inconclusive = small, poorly fitted or top-dose-only effect, or another doubt; inactive = no such curve, though single readings can be large; an effect the other way counts as inactive or inconclusive. % is set by controls: 0 for no effect and ±100 for the full control effect.

SMILES	Six1-Eya2 blk	CtBP-E1A blk	DT40 TDP1 CPT	DT40 TDP1 no CPT	IL1B secr inh	TDP1 block
COc1cc(C=NNC(=S)Nc2ccc(S(=O)(=O)N3CCCCC3)cc2)cc(OC)c1OC	?	2	16µM*	8.2µM*	-17	/
O=[N+]([O-])c1cc(/C=N/Nc2nc(N3CCOCC3)nc(N3CCOCC3)n2)ccc1Cl	9	-3	6%	6%	-29	0%
O=C(NCc1ccco1)C(c1cccs1)N(C(=O)Cc1cccs1)c1ccccc1 (configuration not stated)	-9	-3	?	?	0	11%
C=CCc1cccc(CNc2nc3ccccc3n2C(C)C)c1O	-5	-11	?	?	0	-2%
Cc1ccccc1C(=O)Nc1nnc(S(=O)(=O)N2c3ccccc3CC2C)s1 (configuration not stated)	/	/	-28%	?	/	1%
CN(C)CCCNc1nc2cc(-c3ccccc3)sc2c(=O)n1C	-6	-14	21µM*	21µM*	0	/
CN(Cc1ccccc1)C(=O)COC(=O)c1ccc(Cl)cc1N	16	-16	10µM*	?	1	0%
O=C(Cn1cnc2c(nnn2Cc2ccccc2)c1=O)N1CCN(c2ccccc2)CC1	2	-6	?	23µM*	-18	1%
COC(=O)c1cccc(-n2c(CCC(=O)O)ccc2-c2ccc(OC)cc2)c1	/	/	15µM*	15µM*	/	4%
C[C@@H]1CN([C@H](C)CO)S(=O)(=O)c2ccc(C#Cc3ccccc3F)cc2O[C@H]1CN(C)C(=O)c1ccc2c(c1)OCO2	-12	-17	18µM*	6.5µM*	-74*	/
COc1cccc(C(=O)Nc2nc3ccccc3s2)c1	-4	4	-6%	-7%	0	2%
CCCCN(C)CCCNC(=O)c1cc(-c2cccnc2)nc2ccccc12	-5	-10	3%	9%	5	-5%
Cc1ccc(S(=O)(=O)N2CCN(CC(=O)N/N=C\c3ccccn3)CC2)cc1	2	-4	-10%	8%	46	0%
CCN(c1ccc(OC)cc1)S(=O)(=O)c1nnc(NC(=O)c2ccccc2C)s1	/	/	?	-28%	/	-1%
CCN1C(=O)N(C(C)=O)C2C1N(C(C)=O)C(=O)N2C(C)=O (configuration not stated)	6	7	20%	-1%	10	3%
Cc1nnc(NC(=O)CSc2nccn2Cc2ccc(F)cc2)s1	19	0	?	?	37	1%
Cc1noc(C)c1-c1ccc(C(=O)NC2CCCCC2)c2occc12	-25	-23	16µM*	15µM*	-7	/
CC(=O)N1CCc2c(sc(NC(=O)c3ccc([N+](=O)[O-])o3)c2C(N)=O)C1	-16	-25	3.7µM*	7.3µM*	-80*	/
COc1ccccc1NS(=O)(=O)c1cc(C(=O)NCc2ccco2)ccc1C	-2	-3	-8%	-9%	-63*	0%
O=c1cc(O)c(-c2ccc(Cl)cc2)c(Cl)[nH]1	-1	3	-5%	6%	15	-2%
NC(=O)c1c(NC(=O)CN2CCCC2)sc2c1CCCC2	-7	-8	9.2µM*	16µM*	-3	2%
O=C1CCC/C1=C\c1ccccc1	3	/	0%	-2%	10	5%
Cc1cc(N/N=C/c2ccccc2O)nc(N2CCOCC2)n1	3	22	-27%	?	?	3%
COc1cccc(-c2nc(CS(=O)(=O)CC(=O)Nc3cc(OC)ccc3OC)c(C)o2)c1	10	/	?	5.8µM*	-5	8%
CCOC(=O)c1ccc(NC(=O)CCC(=O)N2Cc3ccccc3Oc3ncccc32)cc1	/	/	16µM*	21µM*	/	5%
SMILES	Six1-Eya2 blk	CtBP-E1A blk	DT40 TDP1 CPT	DT40 TDP1 no CPT	IL1B secr inh	TDP1 block
O=C(NCCCn1ccnc1)c1ccc(N2CCCCCC2)c([N+](=O)[O-])c1	-9	-15	18µM*	?	-17	5%
CCN(Cc1ccccc1OC)CC1CCCN(CCc2cccc(OC)c2)C1 (configuration not stated)	-2	-5	15µM*	?	?	/
Cc1c2cnccc2c(C)c2c1oc1ccccc12	12	15	?	23µM*	-73*	/
Cc1nc(CN(C)C(=O)C2CCC(=O)N(CCc3cccc(F)c3)C2)cs1 (configuration not stated)	-1	11	0%	-7%	6	2%
Cc1cc(C)c(S(=O)(=O)N2CCN(C(=O)c3cccs3)CC2)c(C)c1	2	6	-7%	?	-17	-5%
NC(=O)CC(NC(=O)Cc1ccc(Br)cc1)c1ccc(NCCOc2ccccc2)c([N+](=O)[O-])c1 (configuration not stated)	-1	1	-24%	-11%	0	1%
C=C(C)COc1ccc(-c2[nH]ncc2Oc2ccc(OC)cc2)c(O)c1	-6	7	?	?	-14	/
Cc1ccccc1-n1c(C)cc(/C=C(\C#N)C(=O)NCC2CCCO2)c1C (configuration not stated)	-6	-3	?	12µM*	-9	1%
Cc1cccc(CCNC(=O)C2CCN(S(=O)(=O)c3cccc4cccnc34)CC2)c1	2	-2	-30%	?	21	1%
NC(=S)NN=C1c2cc(OCCN3CCOCC3)ccc2-c2ccc(OCCN3CCOCC3)cc21	-14	?	16µM*	16µM*	-96*	/
CCOC(=O)c1c(NC(=O)CCC(=O)O)sc2c1CCCCC2	7	10	?	?	16	-3%
CC(C)OCCCNC(=O)c1ccccc1Oc1ccccc1	6	6	?	?	-9	1%
COc1ccccc1NS(=O)(=O)c1cc(C(=O)N2CCCCCCC2)ccc1C	34	-20	?	?	-14	?
CCC(=O)N/N=C(\C)CC(=O)Nc1cc(Cl)ccc1C	8	5	5%	1%	5	6%
CCCCN(C(=O)c1ccc(Cl)cc1)C1CC2CCC(C1)N2C (configuration not stated)	8	-13	-19%	-29%	-20	3%
COc1ccc(C(=O)/C=C/c2ccc(O)cc2)c(O)c1C/C=C(\C)CCC=C(C)C	-17	-12	?	?	-87*	7%
COc1cc(OC)cc(C(=O)Nc2cc(-c3nc4cccnc4s3)ccc2C)c1	/	/	?	10µM*	/	1%
